# Measured values from PubChem BioAssay (NCATS).
# Inconclusive results are not listed. For some assays here: Entries with a potency or affinity are not part of this list. Calls of active or inactive are those of the source.
# Experiments:
# [1] = Ebola virus entry assay, green channel fluorescence
# [2] = Ebola virus entry assay, reporter ratio channel; AC50: Channel type: primary unless noted; outcome: Channel type: primary unless noted
# [3] = Ebola virus entry assay, blue channel (ratio component)
# [4] = qHTS assay for measurement of the activity of small molecule inhibitors on Zika virus induced Caspase-3 activity in human iPSC derived neural progenitor cells (hNPCs) (AID 1224857; active = well fitted inhibition curve with a large enough effect; also: nearly all actives have a fitted effect of over 65% in size); conditions: hNPCs ZIKV-induced caspase-3/7, Caspase-Glo luminescence, 6 h; series mostly up to 45.7 µM
# How it was run: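 After overnight (16–20 h) culture at 350 cells/well, hNPCs get compound, then ZIKV 2 FFU/cell one hour later. Six hours on, Caspase-Glo 3/7 is added and luminescence measured.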
# [5] = Ebola virus entry assay, blue channel fluorescence
# [6] = Ebola virus entry reporter assay, green channel fluorescence
# [7] = Ebola virus entry cell assay, ratio channel
# [8] = Immunotoxin (HA22) sensitization/mitigation study. Vehicle arm (PBS) (AID 1159510); conditions: cancer cells viability with PBS vehicle (HA22 study); series mostly up to 46.1 µM; also: potency is read from the fitted curve at half-maximal effect
# [9] = Immunotoxin (SS1P) sensitization/mitigation study. Vehicle arm (DMEM) (AID 1159513); conditions: cell viability with vehicle (DMEM); series mostly up to 46.1 µM; also: potency is read from the fitted curve at half-maximal effect
compound,measurement,setting,value
CC(C)c1c(CN(C)C(C)Cc2ccccc2)n(C)n(-c2ccccc2)c1=O (stereo unspecified),outcome,[1],inactive
same,outcome,[2],inactive
same,outcome,[3],inactive
same,outcome,[4],inactive
COP(=S)(OC)Oc1ccc(S(=O)(=O)N(C)C)cc1,outcome,[1],inactive
same,outcome,[2],inactive
same,outcome,[3],inactive
same,outcome,[4],inactive
c1ccc2c(c1)sc1ccccc12,outcome,[1],inactive
same,outcome,[2],inactive
same,outcome,[3],inactive
same,outcome,[4],inactive
CCCN(CCC)C(=O)Cc1c(-c2ccc(Cl)cc2)nc2ccc(Cl)cn12,outcome,[1],inactive
same,outcome,[2],inactive
same,outcome,[3],inactive
same,outcome,[4],inactive
CCC1(CC)C(=O)C=CNC1=O,outcome,[1],inactive
same,outcome,[2],inactive
same,outcome,[3],inactive
same,outcome,[4],inactive
COc1cc(Br)c(C[N+]2(CCOCCC3CCC4CC3C4(C)C)CCOCC2)cc1OC (stereo unspecified),outcome,[5],inactive
same,outcome,[6],inactive
same,outcome,[7],inactive
O=C(N/N=C/c1ccc([N+](=O)[O-])o1)c1cc([N+](=O)[O-])cc([N+](=O)[O-])c1O,outcome,[1],inactive
same,outcome,[2],inactive
same,outcome,[3],inactive
same,outcome,[4],inactive
NC[C@H]1O[C@H](O[C@H]2[C@H](O)[C@@H](O[C@H]3O[C@H](CO)[C@@H](O)[C@H](N)[C@H]3O)[C@H](N)C[C@@H]2N)[C@H](O)[C@@H](O)[C@@H]1O,outcome,[5],inactive
same,outcome,[6],inactive
same,outcome,[7],inactive
CCc1cc2c(s1)-n1c(C)nnc1CN=C2c1ccccc1Cl,outcome,[1],inactive
same,outcome,[2],inactive
same,outcome,[3],inactive
same,outcome,[4],inactive
CO[C@H]1C=CO[C@@]2(C)Oc3c(C)c(O)c4c(O)c(c5c(c4c3C2=O)=NC2(CCN(CC(C)C)CC2)N=5)NC(=O)/C(C)=C\C=C/[C@H](C)[C@H](O)[C@@H](C)[C@@H](O)[C@@H](C)[C@H](OC(C)=O)[C@@H]1C,outcome,[5],inactive
same,outcome,[6],inactive
same,outcome,[7],inactive
Nc1ccc([As](=O)(O)O)cc1,outcome,[1],inactive
same,outcome,[2],inactive
same,outcome,[3],inactive
same,outcome,[4],inactive
CO/N=C(\C(=O)N[C@@H]1C(=O)N2C(C(=O)O)=C(C[N+]3(C)CCCC3)CS[C@H]12)c1csc(N)n1,outcome,[5],inactive
same,outcome,[6],inactive
same,outcome,[7],inactive
CNC(=O)c1ccccc1Sc1ccc2c(/C=C/c3ccccn3)n[nH]c2c1,outcome,[1],inactive
same,Potency,[8],6.62 µM (active)
same,Potency,[9],1.05 µM (active)
CN1[C@@H]2CCC[C@@H]1CC(NC(=O)c1nn(C)c3ccccc13)C2 (stereo partly specified),outcome,[5],inactive
same,outcome,[6],inactive
same,outcome,[7],inactive
Nc1nc(NC2CC2)c2ncn([C@@H]3C=C[C@@H](CO)C3)c2n1,outcome,[5],inactive
same,outcome,[6],inactive
same,outcome,[7],inactive
CCCCC(C)(O)C/C=C/[C@H]1[C@H](O)CC(=O)[C@@H]1CCCCCCC(=O)OC (stereo partly specified),outcome,[5],inactive
same,outcome,[6],inactive
same,outcome,[7],inactive
CC1(C)C(C=C(Cl)Cl)C1C(=O)OC(C#N)c1cccc(Oc2ccccc2)c1 (stereo unspecified),outcome,[1],inactive
same,outcome,[2],inactive
same,outcome,[3],inactive
same,outcome,[4],inactive
CO/N=C(\C(=O)N[C@@H]1C(=O)N2C(C(=O)O)=CCS[C@H]12)c1csc(N)n1,outcome,[5],inactive
same,outcome,[6],inactive
same,outcome,[7],inactive
OCCOCCN1CCN(C2=Nc3ccccc3Sc3ccccc32)CC1,outcome,[5],inactive
same,outcome,[3],inactive
same,outcome,[6],inactive
same,outcome,[7],inactive
O=C(O)c1ccc(=O)[nH]c1,outcome,[1],inactive
same,outcome,[2],inactive
same,outcome,[3],inactive
same,outcome,[4],inactive
